25 molecules from PubChem BioAssay AID651724 (National Center for Advancing Translational Sciences (NCATS), 2012) can be followed below.

About 1,700 (0.5%) of roughly 340,000 compounds were called active. Not shown: some 2% with an inconclusive outcome. No stated cut-off is given here; in the data, active means activity change below about -65%; inconclusive means mostly about -30% to -63%; inactive means weaker than that. The list comes from a sample in which actives are over-represented; it also holds similar structures and randomly drawn compounds.
On the % scale 0 is the no-effect control and ±100 the full control effect.

For the experiment, the system named is CtBP / adenovirus E1A interaction (AlphaScreen). Briefly: qHTS Assay for Inhibitors of the CtBP/E1A Interaction. The conditions noted are these: AlphaScreen GST-E1A/His-CtBP binding, 1536-well; active compounds read low. The text has this: Carboxyl-terminal binding protein (CtBP) is a co-repressor for many transcription factors. […] Our studies have shown that CtBP is overexpressed in multiple human cancers, including lung, breast, and head and neck cancers. In particular, it is over-expressed in 50% of primary lung cancer and 90% of metastatic lesions. CtBP suppresses epithelial-specific genes as well as genes critical for apoptosis, providing the underlying molecular mechanism for its role in tumorigenesis. […] Based on the above data, we hypothesize that 1) CtBP suppresses the pro-apoptotic and epithelial genes, therefore overexpressed CtBP in human cancer cells increases EMT and cancer survival; 2) decreasing CtBP's function represents a targeted therapy for lung cancer and potentially multiple cancer types. As a co-repressor, CtBP binds to E1A and other transcription factors through a conserved peptide motif to carry out its action. Inhibiting this interaction using small molecules can potentially serve as effective cancer therapeutics.
To this end, we have developed a homogenous AlphaScreen assay targeting the CtBP/E1A interaction. We performed a large scale HTS of the Molecular Libraries Small Molecule Repository (MLSMR) to identify inhibitors of the CtBP/E1A interaction as potential anti-cancer therapeutics. Compounds identified can also be used as chemical probes to better understand the biological functions of CtBP.
NIH Chemical Genomics Center [NCGC]
NIH Molecular Libraries Probe Centers Network [MLPCN]
Assay Submitter (PI): Rui Zhao, University of Colorado Denver
The first step of the 5uL AlphaScreen assay is to dispense assay buffer (50 mM Tris, pH 8.0, 300 mM NaCl, 0.05% BSA, 0.02% Tween 20, 1 mM TCEP) into a Greiner 1536 white solid bottom microtiter plate (789175-F). Five microliters is added to Column 1, 4 uL is added to Column 2 and 3 uL is added to Columns 3 through 48. A 5X protein solution (125 nM GST-E1A protein + 125 nM His-tagged CtBP protein) is mixed and 1 uL is dispensed to Columns 3-48. Using a 1536 pintool, 23 nL of compound is transferred to the assay plate and the plate is incubated with a lid at 37 deg C in the dark for two hours. A solution of 5X AlphaScreen beads is mixed (50 ug/mL Glutathione linked donor beads + Nickel chelated acceptor beads) and 1 uL is dispensed to Columns 2-48. The assay plate is incubated for one hour, with a lid, at 37 deg C in the dark. The plate is read using a Perkin Elmer Envision using an AlphaScreen protocol.
On the technique in general: qHTS replaces the single test concentration by a dilution series.
As for `O=C(N/N=C/c1c(O)n(C2CC2)c(=S)[nH]c1=O)c1ccccc1Cl`, the activity change is -92.7% (active).
In the case of `O=C1NCN(c2ccccc2)C12CCN(C(c1cccs1)c1nnnn1C1CCCCC1)CC2` (stereo not given), the activity change was -7.02% (inactive).
With `CCOC(=O)[C@]12Cc3ccccc3[C@H]1N(C1CCCCC1)C(=O)c1cc(OC)ccc12` the figure was -16.5% (inactive); with `COc1ccc(-n2nnnc2C(c2cccc3ccccc23)N2CCC(n3c(=O)[nH]c4ccccc43)CC2)cc1` (stereo not given), -14.3% (inactive).
For the molecule `COc1ccccc1-n1c(O)c(C=NC2CC2)c(=O)[nH]c1=O`, the activity change is 7.53% (inactive).
For the molecule `O=c1[nH]c2ccccc2n1C1CCN(C(c2ccccc2)c2nnnn2Cc2ccccc2)CC1` (stereo not given), the activity change was -12.7% (inactive).
As for `CC(C)c1ccc(-n2c(O)c(/C=N/N3CCOCC3)c(=O)[nH]c2=S)cc1`, the activity change was -2.7% (inactive).
As to `Cc1cccc(-n2c(O)c(/C=N/N3CCOCC3)c(=O)[nH]c2=S)c1`, the activity change is 9.2% (inactive).
With `O=C(NCC1=C(c2ccc3ccccc3c2)C[C@@H]2CC[C@H]1N2Cc1ccco1)c1cccs1` the figure was -23.4% (inactive); with `O=c1[nH]c(=O)n(Cc2ccccc2)c(O)c1/C=N/Nc1c(F)c(F)c(F)c(F)c1F`, 4.41% (inactive); with `CCCCC(=O)N/N=C/c1c(O)n(CCC2=CCCCC2)c(=O)[nH]c1=O`, -82.9% (active).
For `COC(=O)C1=C(c2ccc(OCc3ccccc3)cc2)C[C@@H]2CC[C@H]1N2C(=O)NCc1ccc(Cl)cc1`, the activity change is 0.0513% (inactive).
Regarding `CC(=CCOc1ccc2ccc(=O)oc2c1)C1=CC(=O)C(C)(C)O1`, the activity change was 1.99% (inactive).
Take `COC(=O)C[C@H]1CC[C@H]2NC[C@@H](O)COC[C@@H]2O1`: the activity change was -7.3% (inactive).
In the case of `COC(=O)CN(CCCl)P1(=O)OCCCN1CCCl` (stereo not given), the activity change is 2.9% (inactive).
Regarding `O=c1[nH]c2ccccc2n1C1CCN(C(c2ccnc3ccccc23)c2nnnn2Cc2ccccc2)CC1` (stereo not given), the activity change is -7.28% (inactive).
Then `O=C(N/N=C/c1c(O)n(C2CC2)c(=S)[nH]c1=O)c1ccccc1`, with -92.7% (active).
In the case of `O=c1[nH]c(=S)n(C2CC2)c(O)c1/C=N/N1CCOCC1`, the activity change was -2.5% (inactive).
For `CCC(C)n1c(O)c(/C=N/Nc2nc3c(c(=O)n(C)c(=O)n3C)n2C)c(=O)[nH]c1=S` (stereo not given), the activity change was -83.2% (active).
As to `COc1ccc(CCn2c(O)c(C=NC3CC3)c(=O)[nH]c2=O)cc1OC`, the activity change was -7.4% (inactive).
For `O=C(N/N=C/c1c(O)n(Cc2ccccc2)c(=O)[nH]c1=O)c1ccccc1`, the activity change is -72.7% (active).
As for `COc1cccc(C(c2nnnn2-c2ccc3c(c2)OCCO3)N2CCC3(CC2)C(=O)NCN3c2ccccc2)c1OC` (stereo not given), the activity change was -13% (inactive).
Take `CCOC(=O)[C@]12Cc3cc(OC)ccc3[C@H]1N(C(C)C)C(=O)c1ccccc12`: the activity change was -1.62% (inactive).
For `CC/C(=N\NC(=O)c1ccccc1O)c1c(O)n(Cc2ccccc2)c(=O)[nH]c1=O`, the activity change was -5.73% (inactive).
In the case of `O=c1[nH]c(=O)n(CCc2ccc(F)cc2)c(O)c1/C=N/N1CCCCC1`, the activity change is -1.47% (inactive).
